{"source": "PubChem BioAssay (Tox21)", "note": "Inconclusive results are not listed. A call without a number means that no potency is given here. The source made the active and inactive calls. Calls follow the shape of the dose curve; as a rule, active = well fitted curve in the direction sought with a large enough effect in the repeat runs; inconclusive = weak or mixed curves; inactive = no such curve, though single readings can be large; an effect the other way counts as inactive or inconclusive. Also: nearly all actives have a fitted effect of over 50% in size. Potency is read from the fitted curve at half-maximal effect."}
{"molecular_target": "Voltage-gated inwardly rectifying potassium channel KCNH2 (Homo sapiens) (UniProt Q12809)", "sequence (Q12809 whole entry, looked up)": "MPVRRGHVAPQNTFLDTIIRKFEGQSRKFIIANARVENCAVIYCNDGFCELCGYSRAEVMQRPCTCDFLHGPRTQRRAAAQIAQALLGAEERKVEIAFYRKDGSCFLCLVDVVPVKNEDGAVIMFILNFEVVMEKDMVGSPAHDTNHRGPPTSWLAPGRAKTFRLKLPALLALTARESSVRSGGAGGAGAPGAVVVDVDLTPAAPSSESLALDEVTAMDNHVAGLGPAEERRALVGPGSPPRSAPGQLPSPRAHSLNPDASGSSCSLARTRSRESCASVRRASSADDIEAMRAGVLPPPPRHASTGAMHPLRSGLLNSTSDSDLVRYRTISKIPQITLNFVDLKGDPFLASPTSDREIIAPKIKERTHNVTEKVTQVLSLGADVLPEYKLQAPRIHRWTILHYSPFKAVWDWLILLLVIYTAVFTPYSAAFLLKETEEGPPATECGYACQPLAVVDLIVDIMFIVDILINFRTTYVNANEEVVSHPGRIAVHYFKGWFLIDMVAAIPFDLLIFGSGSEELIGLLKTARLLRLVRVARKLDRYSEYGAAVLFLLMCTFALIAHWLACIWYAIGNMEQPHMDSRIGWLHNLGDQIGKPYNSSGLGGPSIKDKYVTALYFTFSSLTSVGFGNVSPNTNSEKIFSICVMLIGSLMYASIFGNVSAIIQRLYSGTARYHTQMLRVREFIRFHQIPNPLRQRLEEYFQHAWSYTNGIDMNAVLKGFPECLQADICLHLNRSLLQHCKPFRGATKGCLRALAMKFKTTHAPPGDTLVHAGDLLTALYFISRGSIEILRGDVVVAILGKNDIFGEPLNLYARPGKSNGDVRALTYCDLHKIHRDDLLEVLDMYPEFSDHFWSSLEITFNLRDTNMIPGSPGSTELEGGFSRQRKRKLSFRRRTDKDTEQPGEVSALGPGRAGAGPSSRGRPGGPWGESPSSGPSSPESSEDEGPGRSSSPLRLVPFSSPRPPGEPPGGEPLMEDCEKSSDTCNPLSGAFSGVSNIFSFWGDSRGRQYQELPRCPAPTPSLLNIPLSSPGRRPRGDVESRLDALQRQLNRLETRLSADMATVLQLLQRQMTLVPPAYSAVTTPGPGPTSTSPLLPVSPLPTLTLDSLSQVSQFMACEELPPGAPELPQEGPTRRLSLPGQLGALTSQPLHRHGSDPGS", "experiment": "Human Ether-a-go-go-Related Gene (hERG) channel small molecule antagonists: fluorescence cell-based qHTS assay (AID 1671200)", "conditions": "hERG-U2OS cells, FluxOR thallium flux fluorescence; series mostly up to 76.8 µM", "outline": "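Kinetic two-minute fluorescence traces, sampled at 1 s, were collected following thallium stimulus of U2OS cells (1000 per well) that had been cultured overnight at 37 C and loaded with FluxOR II.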"}
{"smiles": "CC(C)(C)C1=CC(=O)C=C(C(C)(C)C)C1=O", "Potency": "inactive"}
{"smiles": "O=C(NO)c1ccccc1", "Potency": "inactive"}
{"smiles": "Nc1ncnc2c1ncn2[C@@H]1O[C@H](COP(=O)(O)O)[C@@H](O)[C@H]1O", "Potency": "inactive"}
{"smiles": "CC(C)(C)c1cc(/C=C2\\SC(=N)NC2=O)cc(C(C)(C)C)c1O", "Potency": "inactive"}
{"smiles": "CCCCCCCC/C=C/CCCOC(C)=O", "Potency": "inactive"}
{"smiles": "CCN(CC)CCCN(c1ccccc1)C1Cc2ccccc2C1", "Potency": "2.13 µM (active)"}
{"smiles": "COC(=O)CC#N", "Potency": "inactive"}
{"molecular_target": "Cytochrome P450 3A4 (Homo sapiens) (UniProt P08684)", "sequence (P08684 whole entry, looked up)": "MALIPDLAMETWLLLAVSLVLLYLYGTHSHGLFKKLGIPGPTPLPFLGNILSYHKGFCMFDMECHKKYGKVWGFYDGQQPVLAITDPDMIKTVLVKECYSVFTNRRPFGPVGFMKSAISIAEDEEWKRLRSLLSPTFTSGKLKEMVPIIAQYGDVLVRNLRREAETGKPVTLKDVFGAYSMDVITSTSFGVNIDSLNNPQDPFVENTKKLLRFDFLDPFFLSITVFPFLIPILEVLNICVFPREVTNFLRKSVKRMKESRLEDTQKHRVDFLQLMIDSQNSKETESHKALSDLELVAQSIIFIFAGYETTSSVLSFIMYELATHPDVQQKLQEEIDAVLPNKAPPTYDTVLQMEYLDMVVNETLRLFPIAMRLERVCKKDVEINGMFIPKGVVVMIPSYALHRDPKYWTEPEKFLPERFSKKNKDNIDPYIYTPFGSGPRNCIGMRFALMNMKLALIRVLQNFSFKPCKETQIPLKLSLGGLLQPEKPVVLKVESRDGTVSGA", "experiment": "Cytochrome P450 Family 3 Subfamily A Member 4 (CYP3A4) small molecule antagonists: luciferase reporter qHTS assay (AID 1671201)", "conditions": "P450-Glo CYP3A4 enzyme, luciferin luminescence, 1 h; series mostly up to 115 µM", "outline": "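Proluciferin-to-luciferin conversion by CYP3A4, NADPH-regenerated, 1 h RT; luminescence read as RLU. Ketoconazole as control.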"}
{"smiles": "CC(C)N=C(N)/N=C(\\N)Nc1ccc(Cl)cc1", "Potency": "inactive"}
{"smiles": "O=C(O)CCCCCCC(=O)O", "Potency": "inactive"}
{"smiles": "CCCCCCCCCCc1ccccc1", "Potency": "inactive"}
{"smiles": "CCC(=O)OCCc1ccccc1", "Potency": "inactive"}
{"smiles": "CCCCCCCCCCCC(=O)N(CC)CC", "Potency": "inactive"}
{"smiles": "CC1(C)COCN1", "Potency": "inactive"}
{"smiles": "CCCCCCS", "Potency": "inactive"}
{"smiles": "C#CC(O)CCC", "note": "(configuration not stated)", "Potency": "inactive"}
{"smiles": "COc1ccc(C#N)cc1", "Potency": "inactive"}
{"smiles": "COc1nccnc1CC(C)C", "Potency": "inactive"}
{"smiles": "C=CC/C=C/C/C=C/C/C=C/C", "Potency": "inactive"}
{"smiles": "C1CC(COCC2CO2)CCC1COCC1CO1", "note": "(configuration not stated)", "Potency": "inactive"}
{"smiles": "COC(=O)[C@]1(C)CCC[C@@]2(C)[C@H]1CC=C1C=C(C(C)C)CC[C@@H]12", "Potency": "35.6 µM (active)"}
{"smiles": "CCCCCCCCCCCCCOP(=O)(O)O", "Potency": "inactive"}
{"smiles": "CCCCOC(=O)C(C)CC", "note": "(configuration not stated)", "Potency": "inactive"}
{"smiles": "CCc1cccc(CC)c1NC(=O)C(=O)O", "Potency": "inactive"}
{"smiles": "C[Si](C)(C)Cl", "Potency": "inactive"}
{"smiles": "CC1CNCC(C)O1", "note": "(configuration not stated)", "Potency": "inactive"}
{"smiles": "COC(=O)CC(C)CCC=C(C)C", "note": "(configuration not stated)", "Potency": "inactive"}
{"smiles": "Oc1c(Br)cc(Br)c2cccnc12", "Potency": "inactive"}
{"smiles": "CC(C)=C1CC[C@@H](C)CC1=O", "Potency": "inactive"}
{"smiles": "C=CC(=O)OCCOCC(CC)(COCCOC(=O)C=C)COCCOC(=O)C=C", "Potency": "0.932 µM (active)"}
{"smiles": "COc1cccc(O)c1", "Potency": "inactive"}
{"smiles": "Clc1nc2ccccc2s1", "Potency": "inactive"}
{"smiles": "CC(=O)c1ccccc1N", "Potency": "inactive"}
{"smiles": "CC(C)(C)C1=CC(=O)C=C(C(C)(C)C)C1=O", "Potency": "inactive"}
{"smiles": "O=C(NO)c1ccccc1", "Potency": "inactive"}
{"smiles": "CC1=C(/C=C/C(C)=C/C=C/C(C)=C\\C=O)C(C)(C)CCC1", "Potency": "30 µM (active)"}
{"smiles": "Nc1ncnc2c1ncn2[C@@H]1O[C@H](COP(=O)(O)O)[C@@H](O)[C@H]1O", "Potency": "inactive"}
{"smiles": "CC(C)(C)c1cc(/C=C2\\SC(=N)NC2=O)cc(C(C)(C)C)c1O", "Potency": "11.2 µM (active)"}
{"smiles": "CCCCCCCC/C=C/CCCOC(C)=O", "Potency": "inactive"}
{"smiles": "CO[C@H]1C=CO[C@@]2(C)Oc3c(C)c(O)c4c(O)c(cc(O)c4c3C2=O)NC(=O)/C(C)=C\\C=C/[C@H](C)[C@H](O)[C@@H](C)[C@@H](O)[C@@H](C)[C@H](OC(C)=O)[C@@H]1C", "Potency": "1.27 µM (active)"}
{"smiles": "O=C(Oc1ccccc1)c1cccc(C(=O)Oc2ccccc2)c1", "Potency": "inactive"}
{"smiles": "CCN(CC)CCCN(c1ccccc1)C1Cc2ccccc2C1", "Potency": "inactive"}
{"smiles": "COC(=O)CC#N", "Potency": "inactive"}
